Compound activity as filed in PubChem BioAssay.
IL-1B inflam inh: inhibitors of inflammasome signaling (IL-1 beta secretion) | THP-1 LPS/ATP IL-1B secretion, AlphaLISA, 16 h; active compounds read low | activity change, % at 57.5 µM | actives 4.7% (n = 360,000) | AID 743279; in the data active = activity change below about -50%; inconclusive = mostly about -30% to -49%; also: % is scaled to controls: 0 for no effect and ±100 for the full control effect
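THP-1 cells pretreated 1 hr with compounds (up to 57.5 uM final), then stimulated with LPS (250 ng/mL final) plus ATP (1.25 mM final); secreted IL-1B measured by AlphaLISA after 16 hr, decreased signal indicating inhibition.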
TGFb SMAD3 inh: blocks TGF-b signaling | Potency, µM (top dose mostly 46.1 µM), inactives show at the highest dose activity, negative = inhibition, hits mostly inhibitors | HepG2 CAGA-GFP TGF-b/SMAD3 reporter, GFP fluorescence, 18 h; TGF-beta stimulated, 500 pg/mL final | actives 1.2% (n = 410,000); also: potency is read from the fitted curve at half-maximal effect; % is scaled to controls: 0 for no effect and ±100 for the full control effect; nearly all actives have a fitted effect of over 65% in size
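Inhibition was scored as loss of TGF-beta-induced (500 pg/mL final, 18 hours, 37 degrees C) GFP in HEPG2 cells carrying a CAGA-GFP reporter, in DMEM with 1% FBS. Well GFP was summed per cell; Activity was normalised to unstimulated and stimulated DMSO wells, then concentration-response fitting.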
TDP1 cell noCPT: qHTS for Inhibitors of human tyrosyl-DNA phosphodiesterase 1 (TDP1): qHTS in cells in absence of CPT. AID 686978, 2013. Potency, µM (highest dose often 46.2 µM), for the others: at the top dose activity change, negative = growth inhibition, actives largely listed as inhibitors. actives 15% (n = 420,000). DT40 Tdp1-/- hTDP1 cells, no CPT, ATP luminescence, 48 h; also: potency is read from the fitted curve at half-maximal effect; % is scaled to controls: 0 for no effect and ±100 for the full control effect; nearly all actives have a fitted effect of over 55% in size
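Camptothecin absent (DMSO only). Human TDP1-complemented DT40 knockout cells, 400 cells/well, 37 °C for minimum 48 hr; ATP measured via CellTiter-Glo, 30 min dark incubation, luminescence.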
DT40 TDP1 CPT: DT40-hTDP1 cell growth loss with CPT. actives 12% (n = 420,000). Potency, µM (highest dose often 46.2 µM), for the others: at the highest dose activity change, negative = growth inhibition, hits mostly inhibitors. chicken DT40 Tdp1-/-;hTDP1 cells + 20 nM CPT, ATP luminescence, 48 h. AID 686979; also: potency is read from the fitted curve at half-maximal effect; % is scaled to controls: 0 for no effect and ±100 for the full control effect; nearly all actives have a fitted effect of over 55% in size
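Cell growth measured by CellTiter-Glo luminescence after a minimum 48 h, 37 C compound exposure with 20 nM CPT in Tdp1-knockout DT40 cells stably expressing hTDP1, seeded 400/well; qHTS titration format.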
HepG2 tox: counter-screen for TGF-b inhibitors: cytotoxicity in HepG2 cells. HepG2 CAGA-GFP viability, ATP luminescence, 18 h. Potency, µM (top dose mostly 46.1 µM), without a hit: at the top dose activity change, negative = cytotoxicity, most hits filed as cytotoxic. actives 0.76% (n = 410,000); also: potency is read from the fitted curve at half-maximal effect
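CellTiter-Glo luminescence gave cytotoxicity after 18 hours at 37 degrees C. The cells were HepG2 CAGA-GFP in 1% FBS DMEM, stimulated with 500 pg/mL TGF-beta after compound addition. %Activity was normalised to no-cell wells (complete cell-killing) and DMSO (no toxicity), and curves were fitted and classified.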
TDP1 block: TDP1 (human) enzyme inhibition. AID 485290. actives 0.28% (n = 350,000). Q9NUW8. recombinant TDP1, AlphaScreen DNA substrate cleavage. Potency, µM (titrated, usually from 130 µM), for the others: top-dose activity change, negative = inhibition, actives largely listed as inhibitors; also: potency is read from the fitted curve at half-maximal effect; % is scaled to controls: 0 for no effect and ±100 for the full control effect; nearly all actives have a fitted effect of over 40% in size
Target sequence (Q9NUW8 whole entry, looked up): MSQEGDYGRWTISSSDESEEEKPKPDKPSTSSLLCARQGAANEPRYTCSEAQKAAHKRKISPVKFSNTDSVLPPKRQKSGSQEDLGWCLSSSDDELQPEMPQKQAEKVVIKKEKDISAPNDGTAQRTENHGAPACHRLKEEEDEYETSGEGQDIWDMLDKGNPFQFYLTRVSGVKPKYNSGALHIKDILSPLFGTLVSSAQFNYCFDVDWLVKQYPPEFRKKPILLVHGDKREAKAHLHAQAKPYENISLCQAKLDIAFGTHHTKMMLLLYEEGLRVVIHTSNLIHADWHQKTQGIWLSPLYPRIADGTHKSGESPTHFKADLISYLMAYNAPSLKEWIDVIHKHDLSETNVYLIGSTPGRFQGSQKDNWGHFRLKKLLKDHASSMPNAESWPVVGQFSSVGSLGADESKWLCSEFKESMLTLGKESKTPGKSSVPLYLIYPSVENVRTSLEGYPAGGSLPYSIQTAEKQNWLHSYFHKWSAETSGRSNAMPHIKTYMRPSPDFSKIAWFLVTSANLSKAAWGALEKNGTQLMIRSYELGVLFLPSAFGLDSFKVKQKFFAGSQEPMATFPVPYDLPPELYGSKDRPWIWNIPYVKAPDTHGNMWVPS
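Recombinant human Tdp1 (E. coli-expressed, 1 nM final) preincubated with compounds 15 min at room temperature, then 5'-biotin/3'-phosphotyrosine-FITC DNA substrate (15 nM final) added for 5 min. AlphaScreen beads (10 ug/ml final) added 10 min; cleavage lowers signal.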
* hit, by the source's call; ? = inconclusive; . = no result given; [ ] = dose if it differs, or a comment. This is a sample that favours compounds with a hit; in the whole collection about 18% have one here. Unless noted, calls follow the shape of the dose curve; as a rule, active = well fitted curve in the direction sought with a large enough effect; inconclusive = small, poorly fitted or top-dose-only effect, or another doubt; inactive = no such curve, though single readings can be large; an effect the other way counts as inactive or inconclusive.

SMILES	IL-1B inflam inh	TGFb SMAD3 inh	TDP1 cell noCPT	DT40 TDP1 CPT	HepG2 tox	TDP1 block
CN(C)C1=NC[C@H](Cc2ccccc2)N1CCCC1CCCC1	?	-16%	21µM*	16µM*	-33%	.
CCCN1Cc2cccc(C(=O)NC(CC(=O)OCC)c3ccc(OC(C)C)cc3)c2C1=O (stereo not given)	30	-1%	21µM*	?	-27%	5%
O=C(NCc1cc(C(F)(F)F)ccc1Cl)c1cccc2c1C(=O)c1ccc(N3CCCCC3)cc1S2(=O)=O	59	7%	?	?	-1%	-1%
N#CC1=C(N)Oc2c(ccc3cccnc23)C1c1cccnc1 (stereo not given)	62	-24%	5.2µM*	5.8µM*	-14%	0%
CC(C)=CCCC1(C)C=Cc2c(c(C)cc3c2[nH]c2cc(O)ccc23)O1 (stereo not given)	-74*	11µM*	16µM*	?	11µM*	.
O=[N+]([O-])c1ccc(NN=Cc2cccc3ccccc23)nc1	-25	-1%	?	?	-1%	.
CCOC(=O)C1=C(COC(=O)COc2cc(C)ccc2C)NC(=O)NC1C (stereo not given)	0	?	-10%	4%	7%	.
CCOc1cccc(CNCCO)c1OCc1ccc(Cl)cc1Cl	0	?	16µM*	16µM*	-86%	2%
Cc1ccc(-c2cccc(C(=O)NCCc3ccccc3)n2)c2ccccc12	-14	?	16µM*	26µM*	-16%	-5%
COc1ccc(NC(=O)Cc2noc3ccc(C)cc23)cc1Cl	.	3%	?	?	-30%	5%
O=c1c2ccccc2oc2cc(NCCCn3ccnc3)ccc12	-19	-11%	?	?	-11%	.
CCCCn1c(CNC(=O)c2cccs2)nc2ccccc21	5	-22%	?	-13%	-24%	3%
COc1cccc(-c2c(-c3cc(OC)cc(OC)c3)n(C)c3ccc(-c4ccc5cc[nH]c5c4)cc23)c1	1	-14%	?	18µM*	-17%	4%
COc1ccc(-c2noc(CCC(=O)N3CCN(c4ccc(Cl)cc4)CC3)n2)cc1	12	-2%	-26%	-25%	0%	-1%[56.1 µM]
COc1ccc(N2CCN(Cc3nc4ccsc4c(=O)[nH]3)CC2)cc1	2	-6%	-4%	-4%	-6%	5%
Cc1ccc(-n2c(=O)c3sccc3n(CC(=O)NC3CCCCC3)c2=O)cc1	7	-1%	1%	2%	2%	7%
Cc1ccc2c(n1)sc1c(-c3ccc(Br)cc3)c(C#N)c(N)nc12	-3	-3%	18µM*	?	-1%	-2%
CN(C(=O)CSc1nnc(-c2c[nH]c3ccccc23)n1C1CC1)C1CCS(=O)(=O)C1 (stereo not given)	35	-13%	7%	10%	-22%	1%
CCOc1ccc(OCCCC(=O)N(CC)CC(=O)Nc2c(F)cccc2F)cc1	1	-9%	-23%	-21%	-14%	1%
CC1=C(C)C(=O)C(N2CCOCC2)=CC1=O	13	-23%	15µM*	16µM*	-18%	-1%
O=[N+]([O-])c1cc(Cl)cc2c1nc(NCCO)c1ccccc12	-83*	?	?	18%	-30%	4%
CCc1cccc(NC(=O)CSc2ncc3c(n2)-c2ccc(Cl)cc2N(Cc2ccccc2)S3(=O)=O)c1	.	-13%	16µM*	18µM*	-18%	-5%
CCN(CC)c1ncnc2c1ncn2[C@H]1CN(C2CCCC2)C[C@@H](CO)O1	-9	1%	-17%	-28%	0%	.
COc1ccc(C(C#N)N2CCC(c3ccccc3)=N2)cc1OC (stereo not given)	-51*	?	-29%	-18%	-4%	1%
O=C(Nc1c(Cl)cc2c(c1Cl)Cc1cc([N+](=O)[O-])ccc1-2)C(Cl)Cl	-24	7.1µM*	?	?	-56%	.
SMILES	IL-1B inflam inh	TGFb SMAD3 inh	TDP1 cell noCPT	DT40 TDP1 CPT	HepG2 tox	TDP1 block
CC(=O)Nc1cccc(NC(=O)c2cc(-c3cccnc3)nc3ccc(Br)cc23)c1	-19	-21%	18µM*	18µM*	-77%	0%
CC1CCCCC1NC(=O)c1c(O)nc2ccccn2c1=O (stereo not given)	81	-2%	21µM*	?	3%	6%
O=C(Nc1cc(S(=O)(=O)N2CCOCC2)ccc1N1CCCC1)c1ccc(F)cc1	-22	2%	?	13µM*	9%	5%
COc1ccc(Br)cc1CN(C)CC(=O)NCc1ccc(F)cc1	?	-11%	18µM*	?	-5%	.
COc1ccc(-c2ccc3c(c2)c(Sc2ccccc2)c(-c2ccccc2)n3C)cn1	24	.	?	?	.	.
CCc1ccc2c(c1)c(=O)c(S(=O)(=O)c1ccc(F)cc1)cn2CC(=O)Nc1ccc(C)cc1C	.	-8%	6.5µM*	?	-22%	1%
Cc1ccc(/C=C2\SC(=S)N(CCC(=O)NNS(=O)(=O)c3ccc(C)cc3)C2=O)cc1	-2	-2%	-25%	1%	2%	-3%
CCOC(=O)c1ccc(NC(=O)Nc2cc3c(cc2N2CCCC2)n(C)c(=O)n3C)cc1	.	?	23µM*	?	-24%	12%
Cc1ccc2cc(CCNS(=O)(=O)c3ccc(Br)cc3)c(=O)[nH]c2c1C	-23	4%	23µM*	?	-11%	-7%
COCOCCn1cc(CN2CCS(=O)(=O)N(Cc3ccc(-c4ccc(OC)nc4)cc3)C(C)C2=O)nn1 (stereo not given)	-2	-2%	-19%	-13%	-6%	.
COc1cc(NS(=O)(=O)c2ccc(NC(=S)NC(=O)c3cccs3)cc2)nc(OC)n1	25	0%	0%	-9%	-7%	0%
C[C@@H]1CN([C@@H](C)CO)S(=O)(=O)c2ccc(Br)cc2O[C@H]1CN(C)Cc1ccccc1F	-23	?	10µM*	15µM*	-111%	.
CCOc1ccc2nc(N(CCN(CC)CC)C(=O)/C=C/c3cccs3)sc2c1	-97*	2%	?	?	-21%	8%
CCOc1ccc2c(c1)sc(N)[n+]2Cc1cc(C)cc2cccnc12	-92*	?	1µM*	1µM*	-39%	4%
C=Cn1cc(CNC[C@H]2O[C@@H](n3ccc(N)nc3=O)[C@H](O)[C@@H]2O)c(C)n1	-2	?	20%	1%	-62%	.
Cc1ccc(/C=C/c2onc(C)c2S(=O)(=O)N2CCC(C(=O)N3CCN(c4cccc(C)c4)C(C)C3)CC2)cc1 (stereo not given)	.	?	12µM*	21µM*	-20%	8%
